# According to ChEMBL document CHEMBL4513216, “Probing the Open Global Health Chemical Diversity Library for Multistage-Active Starting Points for Next-Generation Antimalarials” (ACS Infect Dis, 2020):
# Out of some 68,000 compounds screened, about 2,700 (4%) showed an effect of 50% or more. This excerpt belongs to a sample that is enriched for strong results.
# Test system: Plasmodium berghei
# Experiment: Screen against P. berghei liver stage (PbLuc), transformed with Luciferase, at 2uM
# Assay type: functional, HepG2
# Conditions: tested at 2 uM
row,Compound,INHIBITION [%]
1,COc1ccc(-c2nnc(SC(C)C(=O)NC(C)(C)C)[nH]2)c(OC)c1 (stereo not given),-42.16
2,O=C(NCc1cc(C2CC2)n(C2CCCC2)n1)C1CC1,14.47
3,CN1CCC2(COCCN(Cc3cccc(C#N)c3)C2)C1 (stereo not given),16.03
4,CC(C)(C(=O)N1CCC(CS(N)(=O)=O)CC1)c1ccccc1F,30.06
5,CS(=O)(=O)Cc1ccc(Cl)cc1NCc1ccccc1F,0.13
6,CCOCC(=O)NCCC(O)c1ccoc1 (stereo not given),1.3
7,CS(=O)(=O)N1CC2(CCN(C(=O)c3ccncc3)CC2)c2ccccc21,9.53
8,CCC1CN(CC(=O)NCCC#N)CCO1 (stereo not given),21.72
9,Cc1cccc(C(=O)NCc2ccc(N3CCCCCC3)nc2)n1,-26.87
10,Cc1n[nH]c(C)c1-c1nccnc1CC1CCCN(C)C1 (stereo not given),31.98
11,O=C(c1cccc2cccnc12)N1CCCC(n2ccnc2)C1 (stereo not given),54.2
12,CC(C)c1noc(CNc2ccc(OC(F)F)cc2OC(F)F)n1,-70.61
13,COC1CCN(C(=O)C2CC(=O)N(c3ccccc3Br)C2)CC1 (stereo not given),22.86
14,CCc1nc(CN2CCCN(c3ncnc4ccsc34)CC2)no1,80
15,CCc1cc(NC(=O)C2CCCN(C(=O)NCC(C)C)C2)[nH]n1 (stereo not given),6.62
16,c1coc(CN2C[C@@H]3OCCN(CC4CCCO4)[C@@H]3C2)c1 (stereo not given in full),-44.46
17,Cc1noc(C(C)N2CCN(Cc3nnc(C4CC4)o3)CC2)n1 (stereo not given),-4.99
18,CCCN1CCCn2c(nc(CNC(=O)c3ccsc3)cc2=O)C1,-2.19
19,Cc1ccc(C(C)NC(=O)N2CCCN(CC(F)F)CC2)s1 (stereo not given),9.27
20,CCn1c(C)cc(C(=O)NCc2cccc(NS(C)(=O)=O)c2)c1C,-6.29
21,CNC(=O)C1(C)CCCN1Cc1cnn(C)c1C (stereo not given),18.15
22,CCN1CCCC(O)(CNCc2ccncc2)C1 (stereo not given),50.02
23,COc1ncccc1CNCc1c(C(C)C)nn(C)c1N(C)C,43.28
24,Cc1cc(C)c(CNC(=O)Cc2ccc3c(c2)CCCC3)c(=O)[nH]1,4.18
25,CN(CCCNC(=O)c1cccc(OCC(N)=O)c1)CC(F)(F)F,-163.17
26,Cn1ccnc1SCC(=O)NCCC1CCCO1 (stereo not given),-38.4
27,Cc1ccc(N2C(=O)N[C@@H]3CCN(C(=O)C4CCCC4)[C@@H]3C2=O)cc1,-28.91

row,Compound,INHIBITION [%]
1,Cn1ncc2c1CCCC2NCc1cccc(C(F)(F)F)c1 (stereo not given),13.24
2,c1cnn(CC2CCCCN2Cc2noc(C3CC3)n2)c1 (stereo not given),-10.47
3,CCNc1ncc(C(=O)NCCc2csc(-c3ncccn3)n2)cn1,69.79
4,O=C(Nc1ccc(F)cc1)C(c1ccccc1)N1CCOCC1 (stereo not given),71.1
5,CS(=O)(=O)N1CC2(CCCN(CC3CC3)C2)Cc2ccccc21 (stereo not given),34.09
6,Cc1ccc(C(=O)N2CCC(Oc3ccc(F)cc3F)CC2)c(=O)[nH]1,60.31
7,Cc1nccn1CCCn1cncc1-c1ccc2c(c1)CCC(C)N2C (stereo not given),12.29
8,O=c1c2cnc(N3CCCCC3)nc2ccn1Cc1ccco1,-77.67
9,O=C(Cn1cc(-c2ccccc2)ncc1=O)Nc1ncc[nH]1,-80.35
10,CSCc1cccc(NC(=O)N2CCC(N3CC=CC3)C2)c1 (stereo not given),-18.09
11,O=C1CCCN1CCCNCc1cc(O)c2cccc(F)c2n1,53.12
12,CNC(=O)c1cccc(NC(=O)NC(C)c2cc(C)oc2C)c1C (stereo not given),57.75
13,O=C1OC2(CCNCC2)CN1CC(=O)N1CCCC1c1nccs1 (stereo not given),3.62
14,COc1ccc(CN2CC[C@@H]3[C@H]2CCC(=O)N3c2cnn(C)c2)cc1,-41.29
15,CN(C)c1cc(CNC(=O)c2cc(Cl)ccn2)ccn1,49.01
16,CNC(=O)c1sccc1S(=O)(=O)Nc1ccc(C)cc1,52.36
17,O=C(CCc1nccs1)N1CCCC(N2CCNC2=O)C1 (stereo not given),7.74
18,C=C(C)COc1cccc(C(=O)N(CC)Cc2noc(C)n2)c1,76.82
19,CCOCCn1nc(C2CCNCC2)n(Cc2ccccc2)c1=O,49.95
20,COc1ncccc1CN1CCC2(CC1)CC(OCC1CC1)CO2 (stereo not given),-23.93
21,Fc1ccc(-c2cnc(C3CCNCC3)cn2)cc1,14.8
22,O=C(CC1CCCC1)N1CCC(c2nnc(-c3ccccn3)o2)CC1,9.09
23,CC(=O)N1CCO[C@@H]2CN(S(=O)(=O)c3ccc(C)cc3)CC[C@@H]2C1,-24.35
24,O=C(c1cncc(NCC2COc3ccccc3C2)n1)N1CCCCC1 (stereo not given),31.05
25,c1ncn(CC2CCCN(Cc3nc(C4CC4)no3)C2)n1 (stereo not given),-8.84
26,Cc1ccc(NS(=O)(=O)c2cc3c(c(C(=O)O)c2)OCCO3)cc1C,-19.1
27,Clc1cnccc1N1CCCC2(CCCOC2)C1 (stereo not given),48.73

row,Compound,INHIBITION [%]
1,Cc1nc(NCCC23CCCN2CCC3)cc(C2CCNCC2)n1,50.61
2,Cc1nc2n(n1)CC(NCC(=O)Nc1cc(C)on1)CC2 (stereo not given),-2.87
3,Cc1cc(-c2cnc(C(C)C)nc2CN(C)C(=O)c2ccccn2)on1,56.57
4,CC(C)c1noc(CS(=O)(=O)CC(=O)NCCOc2ccccc2)n1,-38.35
5,Cc1nc(C)n(CC2CN(CCCc3ccccc3)CCO2)n1 (stereo not given),40.72
6,O=C1NCCO[C@H]2CN(C(=O)CCc3ccccc3Cl)CC[C@@H]12,46.58
7,CCn1c(SCC(N)=O)nnc1C(C)NC(=O)c1ccc(Cl)cc1 (stereo not given),11.4
8,CN(C)c1nccc(N(C)C2CCOCC2)n1,19.59
9,COc1ccc(CC(=O)N2CCC(c3nncn3C)CC2)cc1F,54
10,CN1CC2(CCN(C(=O)c3ccc(=O)n(C)c3)CC2)CC1=O,53.13
11,CC[C@H]1N(Cc2ccco2)CCC[C@]12CCC(=O)N2C,23.26
12,Cc1cc(C)n2c(CCCNS(=O)(=O)c3ccc(F)cc3)nnc2n1,6.62
13,Cc1cc(C(=O)N2CCN(c3nc4c(C(C)C)cccc4s3)CC2)on1,61.06
14,Cc1ccccc1[C@@H]1CN(C(=O)c2ccc3[nH]nnc3c2)C[C@H]1C(=O)O,-45.64
15,Cc1cc(C)cc(OCC(=O)NC2CCN(S(C)(=O)=O)CC2)c1,-50.23
16,CN(Cc1ccc2c(c1)OCO2)C(=O)NCCc1cnn(C)c1,-0.12
17,CN(C(=O)c1cccnc1)C1CCCN(CCc2ccccc2)C1 (stereo not given),52.08
18,O=C(NCc1ccco1)[C@H]1C[C@@H]2CCN(c3cccc(F)c3)C[C@H]2O1,45.28
19,COCCOc1ccc(NC(=O)N2CCOC(C(N)=O)C2)cc1F (stereo not given),29.89
20,CCc1ncncc1C(=O)NCCNS(=O)(=O)c1ccccc1,48.68
21,Cc1cc(C(=O)N2C[C@H](c3ccccc3)[C@@H](N)C2)c2ccc(F)cc2n1,2.31
22,CS(=O)(=O)N1CCO[C@@H]2CN(C(=O)Cc3cccs3)CC[C@@H]2C1,20.87
23,Cc1cccc(CN2C[C@@H]3COC[C@]3(CNC(=O)c3ccccc3)C2)n1,59.04
24,Cc1cc2ccccc2n1CCC(=O)NCCS(C)(=O)=O,-67.22
25,CCc1nc(CN2CCCC(NCCn3cncn3)C2)no1 (stereo not given),35.56
26,O=C(COc1cccc(Cl)c1)N1CCOCC1c1ncon1 (stereo not given),-6.71
27,Cc1ccc(-c2noc(CN3CCOC(CN(C)C)C3)n2)cc1F (stereo not given),-19.76

row,Compound,INHIBITION [%]
1,Cc1ccnc(N2Cc3cnn(Cc4ccc(F)cc4)c3C2)n1,-38.09
2,c1ccc2oc(CCCN3CCOC(Cn4cncn4)C3)nc2c1 (stereo not given),53.11
3,Cc1ccc(C)c(NC(=O)c2coc(C)n2)c1,48.68
4,CC(=O)N[C@@H]1CN(C(=O)CC2CC2)C[C@H]1O,53.16
5,COc1nc2ccn(CCc3cnccn3)c(=O)c2cc1C#N,-32.52
6,O=C(O)c1ccc(F)c(S(=O)(=O)Nc2c(F)cccc2-n2cccn2)c1,52.67
7,COc1ccc(-n2cc3nc(N4CCCC4)[nH]cc-3c2=O)cc1Cl,26.03
8,CC(C)NC1CCc2c(ccc(=O)n2CCN2CCOCC2)C1 (stereo not given),-21.78
9,CCS(=O)(=O)c1ccccc1N1CCC(NC2CCCC2)CC1,27.47
10,COC(=O)c1ccc(N(C)C2CCC2)nn1,24.36
11,O=C(CN1CCOC(CNc2cccnn2)C1)NCc1cccs1 (stereo not given),-48.41
12,COc1ccc(-c2c(C)nn3c(=N)c(C#N)n[nH]c23)cc1OC,1.04
13,CN(Cc1csc(-c2cccs2)n1)Cc1cccnc1N,27.47
14,CN(C)C(=O)CO[C@H]1CN(Cc2ccccc2)[C@@H]2CCCO[C@H]12,45.56
15,CN(C)c1cc2c(nn1)CCN(C(=O)C1Cc3ccccc3O1)C2 (stereo not given),11.24
16,O=C(Cc1ccc(F)cc1)N1CCn2cc(Cn3cccn3)nc2C1,-6.3
17,O=C(CCC(=O)N1CCOCC1)NCc1cccnc1-n1cccn1,-15.37
18,CCc1ccc(S(=O)(=O)N2CCCC3(CCCN3S(C)(=O)=O)C2)cc1 (stereo not given),28.41
19,Cn1ccnc1CN1CCN(CC(O)c2cccc(F)c2)CC1 (stereo not given),-0.3
20,Nc1cc(C(=O)N2CCC(Oc3cccc(C(F)(F)F)c3)CC2)ccn1,72.05
21,COc1ccc(CCCN2C(=O)O[C@@H]3CN(C4CCOCC4)C[C@@H]32)cc1,51.81
22,O=C(c1cnccn1)N1C[C@@H]2[C@@H](C1)OCC(=O)N2CC1CCCC1,31.65
23,O=c1[nH]c(-c2cccnc2)nc2c1CCN(S(=O)(=O)N1CCCC1)C2,-15.3
24,COc1cccc(Cn2cc(C3=CCN(CCO)CC3)cn2)c1,13.24
